Screening data (PubChem)
Vif-A3G inh = blocks the Vif interaction with human APOBEC3G. Q9HC16. HeLa A3G-eYFP + Vif (tagged APOBEC3G with the HIV-1 protein that degrades it), YFP fluorescence, overnight. Potency, µM (series often up to 46.1 µM), inactives show top-dose activity, negative = active, usual class: inhibitors. hit rate 0.076% among 410,000. AID 602310; note: potency is the fitted concentration of half-maximal effect; % is set by controls: 0 for no effect and ±100 for the full control effect; nearly all actives have a fitted effect of over 60% in size
Target sequence (Q9HC16 whole entry, looked up): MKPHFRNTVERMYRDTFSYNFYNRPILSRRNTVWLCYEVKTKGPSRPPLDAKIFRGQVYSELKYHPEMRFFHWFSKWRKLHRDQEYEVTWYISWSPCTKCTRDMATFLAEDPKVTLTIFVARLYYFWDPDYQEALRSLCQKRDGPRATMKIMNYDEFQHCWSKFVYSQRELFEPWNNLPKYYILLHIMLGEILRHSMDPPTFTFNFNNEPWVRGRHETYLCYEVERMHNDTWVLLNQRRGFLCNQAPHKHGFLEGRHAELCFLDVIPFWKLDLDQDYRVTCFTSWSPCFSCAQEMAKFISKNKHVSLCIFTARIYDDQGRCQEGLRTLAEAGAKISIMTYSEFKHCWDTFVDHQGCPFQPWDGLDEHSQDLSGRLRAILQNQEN
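HeLa cells stably expressing Vif and C-terminally eYFP-tagged A3G, seeded overnight at 37 deg C, then exposed to compound by pintool overnight at 37 deg C. Rise in yellow fluorescence (Ex 488/Em 500-530, Acumen) marks blocked Vif-driven A3G degradation.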
IL-1B inflam inh = inflammasome signaling inhibition, IL-1 beta readout. THP-1 LPS/ATP IL-1B secretion, AlphaLISA, 16 h; hits give low values. activity change, % at 57.5 µM. hit rate 4.7% among 360,000; in the data active = activity change below about -50%; inconclusive = mostly about -30% to -49%; note: % is set by controls: 0 for no effect and ±100 for the full control effect
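THP-1 cells pretreated 1 hr with compounds (up to 57.5 uM final), then stimulated with LPS (250 ng/mL final) plus ATP (1.25 mM final); secreted IL-1B measured by AlphaLISA after 16 hr, decreased signal indicating inhibition.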
SW480 rereplic = inducers of DNA re-replication in SW480 colon cancer cells; Potency, µM (series often up to 46.1 µM), without a hit: top-dose re-replication activation, actives largely listed as activators; AID 624297; hit rate 1.8% among 340,000; SW480 DNA re-replication, Hoechst DNA content imaging, 48 h; note: potency is the fitted concentration of half-maximal effect; % of control where 0% means no effect; nearly all actives have a fitted effect of over 55% in size
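Hoechst fluorescence of nuclei (405 nm excitation, 500-530 nm emission) measured by plate-scanning imager after 48 hr compound exposure at 37 C; re-replication scored as increased number of nuclei with elevated intensity.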
Giardia killer = Giardia lamblia killing; Giardia lamblia trophozoite viability; activity change, % at 7.66 µM, hits read low; hit rate 0.15% among 340,000; AID 540267; in the data active = activity change below about -80%; inconclusive = between about -30% and that limit;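 note: parasites exposed to compound for two days anaerobically before the ATP read; % is set by controls: 0 for no effect and ±100 for the full control effect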
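Compounds were tested on trophozoites seeded at 100 cells/well and held 48 hrs at 37 deg C anaerobically. An ATP-based luminescent kit measured the remaining live cells.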
MCF10A rereplic = induces DNA re-replication in MCF 10a normal breast cells | MCF 10A DNA re-replication, Hoechst nuclear intensity, 48 h | Potency, µM (titrated, usually from 46.1 µM), for the others: at the top dose activity, positive = re-replication, most hits filed as activators | hit rate 2.9% among 350,000 | AID 624296; note: potency is the fitted concentration of half-maximal effect; % of control where 0% means no effect; nearly all actives have a fitted effect of over 50% in size
Vif-APOBEC3F blk = inhibitors of Vif-A3F interaction; HeLa A3F-eYFP + Vif (tagged APOBEC3F with the HIV-1 protein that degrades it), YFP fluorescence increase; Potency, µM (top dose mostly 46.1 µM), for inactives: at the highest dose activity, negative = active; hit rate 0.2% among 390,000; note: potency is the fitted concentration of half-maximal effect; % of control where 0% means no effect; nearly all actives have a fitted effect of over 65% in size
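HeLa cells stably expressing Vif plus C-terminally eYFP-tagged A3F were seeded, incubated overnight at 37 deg C, dosed with compound, incubated overnight again at 37 deg C. Yellow fluorescence (Ex 488/Em 500-530) reported blocked Vif-mediated A3F-eYFP degradation.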
* = called active by the depositor; u = inconclusive; x = no result shown; ! = repeats disagree; [ ] = remark or other dose. Most compounds without a hit are left out; they make up all but 6.9% or so of the library. Unless noted, calls come from the whole dose curve; as a rule, active = well fitted curve in the direction sought with a large enough effect; inconclusive = small, poorly fitted or top-dose-only effect, or another doubt; inactive = no such curve, though single readings can be large; an effect the other way counts as inactive or inconclusive.

SMILES	Vif-A3G inh	IL-1B inflam inh	SW480 rereplic	Giardia killer	MCF10A rereplic	Vif-APOBEC3F blk
CCn1ccc(C(=O)NC2=NCCS2)n1	-2.7%	0.0	23.1µM*	-14.6	-66.6%	-2.9%
COc1cc(CNC(=O)Nc2nc(C(N)CCc3ccccc3)cs2)cc(OC)c1OC (configuration not stated)	-9.7%	-54.0*	x	x	x	x
COc1ccc(OCCC(=O)NCc2ccccc2)cc1	-4.1%	-9.9	0.5%	-1.0	-0.4%	-2.4%
NC1=C(Cl)C(=O)c2ccc(S(N)(=O)=O)cc2C1=O	-7.4%	-97.8*	0.731µM*	-5.9	1.46µM*	8.4%
Cc1c(NC(=O)/C(C#N)=C/c2ccc(-c3ccc(Cl)c(Cl)c3)o2)c(=O)n(-c2ccccc2)n1C	-8.1%	-51.9*	6.7%	-4.9	5.0%	-2.4%
CCCN1Cc2cccc(C(=O)Nc3ccc(OC)c(OC)c3)c2C1=O	1.7%	8.2	-11.9%	-23.5	6.6%	11.5%
CCN(CC)C(=O)C1=C(C)N(Cc2ccc(C(C)(C)C)cc2)C(=O)C(CC(=O)NCC2CCCCC2)C1 (configuration not stated)	-18.6%	-81.6*	x	x	x	-2.4%
COc1ccc(N2CCN(C(=O)c3ccc(F)cc3)CC2)c([N+](=O)[O-])c1	-5.9%	-20.8	-98.5%	4.5	-27.5%	12.6%
Cc1ccc(CCNC(=O)CCCn2c(=O)c3cccn3c3ccc(F)cc32)cc1	3.1%	x	x	x	x	0.4%
CCCc1c(-c2ccc(F)cc2F)ncn1Cc1ccccc1OC	x	0.0	x	x	x	x
CCCCCn1c(CCNC(=O)c2cccc(C)c2)nc2ccccc21	5.5%	x	x	x	x	0.0%
Cc1c(NN=C(C#N)C#N)c(=O)n(-c2ccccc2)n1C	3.7%	-60.8*	-7.4%	-19.4	-3.4%	u
O=C(Oc1ccc(Br)cc1C(=S)N1CCOCC1)c1ccc([N+](=O)[O-])cc1[N+](=O)[O-]	-1.4%	-91.6*	3.1%	7.2	u	-0.7%
COc1cc2c(cc1OC)C(c1ccc(Br)cc1)CC(=O)N2 (configuration not stated)	0.7%	-11.4	u	-1.4	0.651µM*	2.5%
Cc1cc2c(cc1C)C(c1ccccc1OC(C)C)CC(=O)N2 (configuration not stated)	u	-9.9	5.17µM*	-17.4	1.46µM*	-14.1%
O=C(Nc1ccc(F)cc1)N1CCc2ccccc2C1	-0.4%	-55.2*	-125.1%	-6.2	-0.1%	-10.0%
Cc1oc(-c2cccc(Cl)c2)nc1Cn1c(SCc2ccc(F)cc2)nc2cccnc21	-3.7%	x	x	x	x	-0.5%
CCNc1nc(C#N)nc(N2CCOCC2)n1	-2.1%	x	x	6.8	x	x
COc1ccc2c(CNCCc3cccs3)c(C(=O)O)n(Cc3ccccc3)c2c1	-4.5%	x	x	x	x	0.2%
Cc1ccccc1CSc1cn(CC(=O)N2CCCCC2)c2ccccc12	1.5%	x	x	x	x	2.4%
O=C(N/N=C/c1ccc(-c2ccc(Cl)c(C(=O)O)c2)o1)c1cc2c(ccc3ccccc32)o1	1.3%	2.2	u	-23.1	20.6µM*	0.2%
CCOC(=O)c1cnc2c(C)c(C)ccc2c1Nc1ccc(S(=O)(=O)Nc2ncccn2)cc1	-10.7%	-92.7*	-1.2%	9.3	8.9%	-5.7%
CCC(C)(C)NC(=S)Nc1ccc(-c2nc3ccc(C)cc3s2)cc1	-15.4%	0.0	u	-1.8	u	2.4%
O=C(CCNC(=O)c1ccc(Br)cc1)Nc1nccs1	-4.9%	29.5	-1.3%	-12.2	0.2%	-4.9%
CC(=O)Nc1ccc(NC(=O)CSc2nc(C)nc3sc(C)c(C)c23)cc1	0.0%	-25.9	13.4%	-4.2	u	-29.6%
SMILES	Vif-A3G inh	IL-1B inflam inh	SW480 rereplic	Giardia killer	MCF10A rereplic	Vif-APOBEC3F blk
O=C(Nc1ccccc1Cl)c1cccs1	1.2%	-13.4	0.1%	-4.7	-1.7%	-6.4%
Cc1nc2c(c(C)nn2-c2ccccc2)c(C)c1CCC(=O)Nc1ccc(CN2CCCC2)cc1	-13.1%	-97.1*	u	3.0	u	-20.9%
O=S(=O)(Nc1ccc(-c2csc(-c3ccccc3)n2)cc1)c1ccccc1	-4.7%	-102.0*	-2.3%	-18.4	u	11.4%
O=[N+]([O-])c1c(Nc2ccccn2)cc(Cl)c2nonc12	-7.0%	-101.1*	u	28.6	u	u
N#C/C(=C\c1ccccc1[N+](=O)[O-])c1nc(C2CC2)cs1	-12.8%	-78.3*	0.6%	-16.2	4.2%	6.4%
Nc1cc2ccncc2c2ccccc12	0.4%	u	u	11.8	20.6µM*	1.4%
CCN(Cc1ccccc1)S(=O)(=O)c1ccc(C(=O)N(CCCN(C)C)c2nc3cc(OC)ccc3s2)cc1	-10.0%	-100.3*	u	-1.4	16.4µM*	-3.6%
CC(C)(C)c1nc(SCC(=O)N2CCCC2)c2ccccc2n1	-2.4%	-18.4	-7.1%	-9.4	-8.7%	-27.6%
CCOc1ccccc1C1CC(=O)Nc2cc(C)c(C)cc21 (configuration not stated)	u	57.5	18.4µM*	21.9	u	0.2%
COc1ccc(C(CC(=O)O)c2ccc3c(c2)OCO3)cc1 (configuration not stated)	2.5%	16.5	u	-1.0	0.1%	0.2%
CSc1ccc(CN(C)C(=O)c2cccc(S(=O)(=O)N3CCN(Cc4ccccc4)CC3)c2)cc1	0.2%	-71.5*	3.7%	3.8	14.5%	0.4%
O=C(c1ccccc1)c1sc(N2CCOCC2)nc1-c1ccccc1	-12.8%	u	0.4%	-10.0	4.7%	-17.5%
COC(=O)c1ccc(/C=C(\C#N)c2ccccn2)cc1	-16.8%	24.6	-9.5%	-0.1	u	0.9%
O=C1CC(c2ccccc2)=NN1c1ccccc1	0.6%	-82.4*	u	9.2	u	1.1%
COCCNC(=O)CSc1nc2cc3c(cc2c(=O)n1Cc1ccc(C(=O)NCCc2ccc(OC)c(OC)c2)cc1)OCO3	7.7%	x	x	x	x	-0.5%
CCN(CC)C(=O)c1oc2ccc(S(=O)(=O)N3CCCCCC3)cc2c1C	0.8%	-9.9	3.4%	-0.5	29.9%	-4.7%
Cc1ccc(Cl)cc1NC(=O)Cn1cc2c(n1)CCCCC2	-6.8%	x	x	x	x	-3.7%
